Screening data from PubChem BioAssay.
This excerpt belongs to a sample that is enriched for hits.
Tg IFNy HTS – blocks Toxoplasma gondii growth in the presence of IFN-gamma | Toxoplasma gondii growth in IFN-gamma-treated host cells; hits give low values | activity change, negative = inhibition, % (concentration not given with the values) | 69,000 tested, 3.8% active; in the data active means activity change below about -70%, passing the limit was not always enough;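 further: host cells are HeLa cells infected with Toxoplasma gondii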
Numbers stand for hits; – = inactive; ! = not active in a repeat.

SMILES	Tg IFNy HTS
COc1ccc(-c2ccccc2N2CCNCC2)c(OC)c1OC	–
Fc1ccc(CN2CCC3(CC(Nc4ncccn4)CO3)C2)cc1 (stereo not given)	–
CCC(=O)O[C@H]1CCC2C3CCC4=CC(=O)CC[C@]4(C)C3CC[C@@]21C (stereo not given in full)	-84
CC(C)[C@@]1(NC(=O)[C@@H]2C[C@@H]3c4cccc5[nH]cc(c45)C[C@H]3N(C)C2)O[C@@]2(O)[C@@H]3CCCN3C(=O)[C@H](Cc3ccccc3)N2C1=O	–
c1cnc(N2CCN3C[C@H](Oc4cncnc4)C[C@@H]3C2)nc1	–
COc1ccc(NC(C)=O)cc1NC(=O)c1cc2cccnc2n(Cc2ccc(F)cc2)c1=O	–
CC[C@H]1CN2CCC1C[C@@H]2[C@@H](O)c1ccnc2ccc(OC)cc12 (stereo not given in full)	-78!
CO[C@H]1CCN(C(=O)c2cc(C)on2)[C@H]2CN(CC3CC3)C[C@@H]12	–
CN(C)C(=O)CN1CCN(C)C(=O)C12CCN(c1ncccn1)C2 (stereo not given)	–
C[C@H]1CCCC(=O)CCC/C=C/c2cc(O)cc(O)c2C(=O)O1	–
Oc1cc(Cl)ccc1Oc1ccc(Cl)cc1Cl	-87
CCCn1c(C)c(C(=O)c2cccc3ccccc23)c2ccccc21	–
Cc1ccc(NC(=O)c2cc3cccnc3n(Cc3ccc(Cl)cc3)c2=O)c(C)c1	–
Cc1ccc(C)c(NC(=O)c2cc3cccnc3n(Cc3ccc(F)cc3)c2=O)c1	–
Clc1ccc(COC(Cn2ccnc2)c2ccc(Cl)cc2Cl)c(Cl)c1 (stereo not given)	-85!
CN1C(=O)N(C)C2C1N(C)C(=O)N2C (stereo not given)	–
Cc1ccc(C)c(NC(=O)c2cc3cccnc3n(Cc3ccc(Cl)cc3)c2=O)c1	–
CC(=O)[O][Hg][c]1ccccc1	-72
CN1C(=O)C2(CCN(Cc3cnn(C)c3)CC2)c2ccccc21	–
COCCN1CCN(S(C)(=O)=O)Cc2ccc(C)nc21	–
CC(=O)OC1CC[C@@]2(C)C(CCC3C2CC[C@]2(C)C(C4=CC(=O)OC4)C(OC(C)=O)CC32O)C1 (stereo not given in full)	-80
CC1OC(OC2CC(O)C3(CO)C4C(O)CC5(C)C(C6=CC(=O)OC6)CCC5(O)C4CCC3(O)C2)C(O)C(O)C1O (stereo not given)	-81
COc1cccc(NC(=O)c2cc3cccnc3n(Cc3ccc(F)cc3)c2=O)c1	–
O=C(c1ccco1)N1C[C@@H]2CCCN[C@@H]2C1	–
Fc1ccccc1CO[C@@H]1C[C@@H]2CN(c3ncccn3)CCN2C1	–
SMILES	Tg IFNy HTS
CCOc1ccc(/C=C/C(=O)C2C(=O)NC34CCCCC3C2c2ccccc2O4)cc1OC (stereo not given)	-80
C[C@@H]1CN2CCCC2CN1Cc1ccnc(N2CCCC2)n1 (stereo not given in full)	–
O=C(NCCCc1ccccc1)c1cc2cccnc2n(Cc2ccc(F)cc2)c1=O	–
Cc1ccc(Cl)cc1NC(=O)c1cc2cccnc2n(Cc2ccc(F)cc2)c1=O	–
Cc1c(C(=O)c2cccc3ccccc23)c2cccc3c2n1[C@H](CN1CCOCC1)CO3	-90
CCNC(=O)C(C)NC1CCC2(CCNCC2)CC1 (stereo not given)	–
CCC1CN(Cc2c(OC)ccc(F)c2F)CCN1C(C)C (stereo not given)	–
COc1cccc2c1C(=O)c1c(O)c3c(c(O)c1C2=O)C[C@@](O)(C(=O)CO)C[C@@H]3O[C@H]1C[C@H](N2CCO[C@H](OC)C2)[C@H](O)[C@H](C)O1	-81
Cc1cc(Cl)ccc1C(=O)C1CCCN(CCCn2cccn2)C1 (stereo not given)	–
COc1ccc(C(=O)c2c(C)n(CCN3CCOCC3)c3cc(I)ccc23)cc1	–
Cc1noc(C)c1CN1CC2CC(C(=O)NCC(C)C)C(C1)O2 (stereo not given)	–
CN(C)c1cccc(C2CCCNC2)n1 (stereo not given)	–
CCOC(=O)c1ccc(NC(=O)c2cc3cccnc3n(Cc3ccccc3F)c2=O)cc1	–
CC(=O)NC1CCSC1=O (stereo not given)	-78!
O=C(/C=C/c1ccc(Cl)cc1)C1C(=O)NC23CCCCC2C1c1ccccc1O3 (stereo not given)	–
CC(C)CCNC(=O)c1cc2cccnc2n(Cc2ccccc2)c1=O	–
Cc1cccc(NC(=O)c2cc3cccnc3n(Cc3ccc(F)cc3)c2=O)c1	–
Cc1ccc2c(n1)N(CC1CC1)CCN(c1ncccn1)C2	–
CNC(=O)C[C@H]1COC[C@@H]2CN(Cc3cc(C)on3)C[C@@H]12	–
CCN(CC)C(C)C(=O)c1ccccc1 (stereo not given)	–
C=CCN1C[C@H]2CN(C(C)C)C[C@H]2C1=O	–
CN1CC2CCCC(C1)C2OC(=O)C(O)(c1ccccc1)C1CCCC1 (stereo not given)	–
CCN(CC)c1ccc(NC(=O)c2cc3cccnc3n(Cc3ccc(F)cc3)c2=O)c(C)c1	–
